# HSF1 inhib – HSF1 inhibition | NIH3T3-HGL HSE-luciferase, MG132-induced, luminescence 8 h; active compounds read low | activity change, negative = inhibition, % at 7.5 µM (by protocol) | actives 0.77% (n = 300,000);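 active means more than half of replicate wells show activity change below -50%, luminescence cut by over half; inconclusive means some wells, but at most half, below -50%; inactive means no replicate well below -50%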;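 further: luciferase reports HSF-1 transcriptional activity via heat shock element; 0% = median of DMSO wells and -100% = zero luminescence signal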
# HSF1 activator – increases HSF-1 driven luciferase reporter signal; NIH3T3-HGL HSF-1 luciferase reporter, MG132, 8 h; 100% = twice DMSO control signal; activation, % at 9 µM; actives 1.7% (n = 300,000); AID 504408;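 active means mean replicate activation of at least 50% with a set share of replicates each reaching 50%; inconclusive means only one of those two conditions met; inactive means mean below 50% and too few replicates reaching it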;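 further: 0% = median of the neutral control wells and 100% = twice that signal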
# Vif inh – inhibitors of HIV Vif | AID 602346 | HEK293T cells, Vif self-association by quenched fluorescence, imaging, 24 h | inhibition, % at 7.49 µM | actives 0.35% (n = 340,000); in the data active means inhibition above about 50%, passing the limit was not always enough; inconclusive means no clear call, values can overlap the other calls; inactive means below about 31%
# esBAF inh – blocks esBAF chromatin remodeling in mouse ES cells | Bmi1-luciferase knock-in reporter, 24 h; 100% = twice the neutral-well signal | reporter increase, % at 12.5 µM | actives 2% (n = 350,000) | AID 602393; in the data active means activation above about 40%; inconclusive means no clear call, values can overlap the other calls;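 further: 0% = median of the plate's neutral control wells and 100% = double that signal; a rise in the Bmi1 reporter signal indicates esBAF inhibition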
# Starred values were filed as active, the others as inactive; ? = inconclusive; . = not tested or not shown; ! = a repeat was not active. Sampled rows, rich in hits. Any-hit rate of the full collection: about 3.4%.
SMILES,HSF1 inhib,HSF1 activator,Vif inh,esBAF inh
O=C(COC(=O)/C=C/c1ccc(C(F)(F)F)cc1)NC1CC1,-56*,-58,-1,-3
Cc1ccc(C(=O)NNC(=O)CSc2nnc3c(n2)[nH]c2ccc(C)cc23)cc1,-5,3,25,-2
O=C(NCC1CC1)[C@@H]1[C@@H](CO)[C@@H]2Cn3c(ccc(-c4ccccc4F)c3=O)[C@H]1N2Cc1cccnc1,.,.,.,2
CC=Cc1ccc2n(c1=O)C[C@H]1[C@H](CO)[C@@H](C(=O)NCCC)N(CC3CCOCC3)[C@@H]21 (mixture of isomers),.,.,.,-4
CCN(CC)C(=O)COc1ccc(C=O)cc1OC,38,75*,1,-4
CCCN(C)C[C@H]1Oc2cc(C#Cc3cccc(OC)c3)ccc2S(=O)(=O)N([C@@H](C)CO)C[C@H]1C,.,.,.,-17
C=CCn1c(-c2csc(-c3ccccc3)n2)n[nH]c1=S,-5,7,-7,6
COc1cccc(CNc2cccc(C(F)(F)F)c2)c1O,2,7,1,-6
O=C1c2cccc3c([N+](=O)[O-])ccc(c23)C(=O)N1O,28,52*,-1,-9
CC(=O)C1=C(O)C(=O)N(c2nccs2)C1c1ccccc1 (configuration not stated),23,60*,-5,.
CN(C)CCCNC(=O)[C@H]1[C@H](CO)[C@H]2Cn3c(ccc(C4=CCCCC4)c3=O)[C@@H]1N2Cc1cocn1,.,.,.,3
O=[N+]([O-])c1ccc(N2CCCCCC2)c([N+](=O)[O-])c1,20,77*,0,10
CC=Cc1ccc2n(c1=O)C[C@H]1[C@H](CO)[C@@H](C(=O)NCC)N(C(=O)CC3CC3)[C@@H]21 (mixture of isomers),.,.,.,-1
COc1ccc(-c2ccc(C#N)c(SCC(=O)Nc3sc4c(c3C#N)CCC4)n2)cc1OC,37,53*,-8,-6
O=C(NCC[C@H]1CC[C@H](NC(=O)c2cccnc2)[C@@H](CO)O1)Nc1ccc(C(F)(F)F)cc1,.,.,.,-2
O=C(/C=C/c1ccc(O)c([N+](=O)[O-])c1)c1ccc2ccccc2c1,3,18,3,-3
CN=c1scc(-c2ccco2)n1/N=C/c1ccc(O)c(O)c1,-83*,-83,21,.
CCCC(=O)c1ccc(N2CCCCCC2)c(F)c1,21,7,-6,52*
C[C@]12CC[C@H]3C(=CCc4cc(O)ccc43)[C@@H]1CCC2=O,8,5,0,31*!
Cc1cc(NC(=O)CSc2nc3ccccc3c(=O)n2-c2ccccc2)no1,0,6,55*,.
CO[C@H]1CN(C)C(=O)c2cc(NC(=O)C3CC3)ccc2OC[C@H](C)N(C(=O)NC(C)C)C[C@@H]1C,.,.,.,-2
Cc1ccc2[nH]c(=O)c(-c3nc4cc(C)ccn4c3NCc3ccco3)cc2c1,1,-7,.,69*
CN1CCN(C(=O)C[C@H]2C=C[C@@H](NC(=O)c3ccc4c(c3)OCO4)[C@H](CO)O2)CC1,.,.,.,0
O=C(Nc1ccc2nc(-c3cccs3)[nH]c2c1)c1ccco1,0,25,.,83*
C[C@H](CO)N1C[C@H](C)[C@@H](CN(C)Cc2ccc(C(=O)O)cc2)OCCCC[C@H](C)Oc2ccc(NS(C)(=O)=O)cc2C1=O,.,.,.,-3
SMILES,HSF1 inhib,HSF1 activator,Vif inh,esBAF inh
C/C(CC(=O)Nc1cccc2c1CCCC2)=N\NC(=O)c1ccccc1N,29,57*,8,16
CC(C)c1ccc(-c2csc(NC(=O)c3cccs3)c2C(=O)O)cc1,6,5,2,52*
Cn1c(SCC(=O)c2ccccc2)nnc1-c1cnccn1,24,31,-17,48*
COc1ccc(CC(=O)OCC(=O)Nc2cccc(Br)c2)cc1,15,9,74*,.
COc1ccc(C(=O)Nc2cccc(-c3ccc(N4CCOCC4)nn3)c2)cc1,14,25,4,45*
O=C(Nc1ccc2c(c1)CCC2)c1cccc(OC(F)F)c1,48,82*,18,?
COCCNC(=O)C[C@@H]1C[C@H]2c3cc(NC(=O)NC4CCCC4)ccc3O[C@H]2[C@H](CO)O1,.,.,.,2
Cc1ccc(-c2cc(-c3ccc(F)cc3)n[nH]2)c(O)c1,26,30,-14,35
CC1(C)CC[C@]2(CO)[C@@H](O)C[C@]3(C)C(=CCC4[C@@]5(C)CC[C@H](O)C(C)(C)C5CC[C@]43C)[C@@H]2C1 (some centres not stated),6,4,.,.
COc1ccc(-c2noc(-c3cccs3)n2)cc1OC,28,42,-2,53*
CCCNC(=O)N1C[C@H]2[C@@H](c3ccccc31)[C@@H](CO)N2C(=O)Nc1ccc(F)cc1,.,.,.,-3
O=C(CSc1nnc(-c2ccco2)o1)NC1CCCCC1,-6,18,3,2
C/C=C/c1ccc2c(c1)O[C@H](CN(C)C(=O)COC)[C@@H](C)CN([C@@H](C)CO)S2(=O)=O,.,.,.,-5
O=C(Nc1ccccn1)c1csc2c1CCCC2,43,53*,-1,.
CC(C)(C)C(=O)NC(=S)Nc1sc2c(c1C#N)CCCCC2,29,31,3,.
CCOC(=O)C1C(=O)OC(C)(C)C1C(C)C(=O)c1ccc(C)cc1C (configuration not stated),15,56*,3,.
CC(=O)Nc1cc(C(=O)OCC(=O)c2ccc(C)cc2)ccc1C,28,19,-16,78*
CCOC(=O)c1sc(NC(=O)c2ccc(=O)[nH]c2)nc1C,3,12,?,-10
CC(C)CC#Cc1cnc2c(c1)C(=O)N([C@@H](C)CO)C[C@H](C)[C@@H](CN(C)C(=O)c1ccccc1F)O2,.,.,.,-2
COc1ccc(NC(=O)c2cccc(F)c2)cc1Cl,25,40,6,77*
COc1ccc2nc(Cl)c(C#N)cc2c1,-65*,-72,18,3
CC(=O)c1ccc(NC(=O)Nc2ccccc2)cc1,16,35,0,48*
Cc1cccc(CC(=O)c2c[nH]c3ccccc23)c1,11,12,-6,.
Cc1cc(O)c(N=Nc2ccc(C(=O)O)cc2)cc1C,.,.,24,67*
Cc1ccc2nc(-c3sc4nc(C)cc(C)c4c3N)[nH]c2c1,-61*,-66,-1,-42
C=CCSc1n[nH]c(-c2ccc(OCCCC)cc2)n1,35,66*,-5,48*
Cc1ccccc1NC(=O)Nc1ccc2c(c1)CCC2,10,35,-8,72*
CCN(CC)c1ccc(/C=C/c2ccc3ccc(OC)cc3[n+]2CC)cc1,-2,-1,-17,-66
C[C@@H]1CN([C@@H](C)CO)C(=O)c2cc(-c3ccccc3F)cnc2O[C@H]1CN(C)C(=O)C1CCOCC1,.,.,.,6
